This is a sample that favours compounds with a hit; in the whole collection about 3.5% have one here.
TRAIL sens C8 = sensitizes caspase-8 expressing cells to TRAIL | NB7+C8 cells + TRAIL, ATPlite viability luminescence | inhibition (viability loss, TRAIL sensitization), % at 10 µM | 360,000 compounds, 1% hits | AID 624354;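 active = compounds causing at least 50% loss of cell viability in the single-dose screen, relative to plate controls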
PPC-1+TRAIL kill = kills PPC-1 cancer cells in the presence of TRAIL. PPC-1 cells + TRAIL, ATPLite viability luminescence. cell killing (% activity), % at 4 µM or 5 µM. 220,000 compounds, 0.41% hits;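 active = cell killing above 50% in the first pass at 4 µM, then a duplicate retest at 5 µM averaging 50% or more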;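 also: plate controls were cells with TRAIL plus DMSO for no effect and medium-only wells lacking cells for full effect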
TROY NFkB inh = blocks TROY-dependent signaling in reporter cells. Q293 LMP1-TROYcd NF-kB luciferase reporter, 4 h. inhibition, % at 10 µM. 360,000 compounds, 0.98% hits. AID 1347056;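 active = compounds whose plate-normalised and pattern-corrected inhibition of the luciferase reporter signal at the single screening dose is 50% or more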
HSP90 inh = inhibitors of HSP90 luciferase refolding in rabbit reticulocyte lysate; luciferase refolding luminescence, 3 h; inhibition, % at 5.6 µM; 290,000 compounds, 0.91% hits; AID 1789;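 active = inhibition above the screen-wide mean plus 3 SD, computed separately per campaign, cut at about 16% in these data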;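 also: 0% = DMSO wells and 100% = 60 µM geldanamycin wells; inhibitors lower the luminescence because luciferase stays unfolded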
TWEAK Fn14 block = inhibitors of TWEAK-Fn14 interaction signaling. 360,000 compounds, 2% hits. TWEAK-stimulated Fn14 reporter cells, luciferase luminescence, 8 h. inhibition, % at 10 µM; in the data active = inhibition above about 50%
Platelet DG rel = modulates dense granule release in human platelets | human platelet-rich plasma, SFLLRN dense granule ATP release, luminescence | inhibition, %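 (compounds screened at 7.5 µM in platelet-rich plasma)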 | 300,000 compounds, 0.22% hits | AID 1663;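 active = mean replicate score, as percent of positive control, at or above 50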
Starred values were filed as active, the others as inactive; x = not tested or not shown.

SMILES | TRAIL sens C8 | PPC-1+TRAIL kill | TROY NFkB inh | HSP90 inh | TWEAK Fn14 block | Platelet DG rel
CCCCN(C(=O)c1cccs1)c1c(N)n(Cc2ccccc2)c(=O)[nH]c1=O | 0 | x | -5 | x | 1 | x
CN(C)c1ccc(N=C/C=C2/N(C)c3ccccc3C2(C)C)cc1 | 7 | 17 | 30 | 3 | 61* | 8
CCOC(=O)N1CCN(c2cc(N3CCOCC3)c(F)cc2[N+](=O)[O-])CC1 | -3 | 15 | 6 | 1 | 51* | -2
O=C(COC(=O)c1cccs1)c1ccc2c(c1)OCCO2 | 43 | 42 | 75* | 7 | 61* | 22
O=S(=O)(c1cccc(NC(=S)N2CCN(c3ccccc3F)CC2)c1)C(F)F | 1 | 31 | 14 | -3 | 51* | 0
Cc1csc(NC(=O)C2CCCCC2C(=O)O)n1 (stereo not given) | -1 | 4 | -2 | 0 | -10 | -4
CCOc1cccc2sc(N(CCCN(C)C)C(=O)c3ccc(S(=O)(=O)N(C)c4ccccc4)cc3)nc12 | 7 | 1 | -1 | 4 | 0 | -3
COc1ccccc1-c1cc(C(F)(F)F)nc(S(=O)(=O)CCCC(=O)N2CCOCC2)n1 | -8 | 7 | 58* | 3 | 38 | -1
COc1ccc(NC(=O)C(=O)Nc2cccc3cccnc23)cc1OC | 17 | x | -22 | -6 | 105* | 1
Cc1ccc(-c2cnn(-c3ccccc3)c2N)cc1 | 79* | x | -24 | 14 | 20 | 52*
Cc1csc2nc(CN3CCN(CC(=O)N(C)C)CC3)cc(=O)n12 | -7 | x | -3 | 1 | 13 | -2
CN1CCN(S(=O)(=O)c2cccc(C(=O)Oc3ccccc3Cl)c2)CC1 | -2 | x | 8 | -3 | 13 | 8
Oc1c(CN2CCOCC2)cc(CN2CCOCC2)c(O)c1O | 0 | x | 5 | x | 52* | x
COc1ccc(N=Cc2cc(Cl)ccc2O)cc1Cl | -2 | 18 | 3 | 2 | -6 | 3
Cc1ccc2nc(-c3ccc(SCC(=O)Nc4nnc(C)s4)nc3)[nH]c2c1 | 54* | 21 | -49 | 0 | 25 | 1
CCC(CC)N1CCN(C(=O)c2cccc(Cl)c2)CC1 | 0 | x | 13 | -6 | 17 | 7
Cc1ccc2nc(Cl)c(/C=N/NC(=O)[C@H]3C[C@@H]3c3ccccc3)cc2c1 | -1 | 11 | 11 | -4 | -15 | 0
CCOC(=O)[C@]12CCC=C1N(Cc1ccco1)C(=O)[C@H](CC(=O)N1CCN(C(=O)C3CC3)CC1)C2 | -6 | x | -2 | x | 9 | x
Cc1ccc(C(=O)Nc2ccc(Cl)cn2)cc1 | 62* | 36 | -3 | 7 | 56* | -3
Cc1cccc(OCC(=O)Nc2ccccc2N2CCCCC2)c1 | 4 | 13 | -2 | 2 | 10 | 0
CCCCS(=O)(=O)/C=C\C=C/S(=O)(=O)CCCC | 45 | 33 | 47 | 9 | 79* | 24
Fc1cccc(Cl)c1CSc1ncn[nH]1 | -16 | 14 | 78* | -1 | -11 | -1
O=C(Nn1cnnc1)c1ccccc1CCc1ccccc1 | -4 | 13 | 7 | 3 | 9 | 62*
O=C(C1=NOC2(C1)C(=O)N(Cc1ccccc1)c1ccccc12)N1CCOCC1 (stereo not given) | -15 | x | -1 | x | -3 | x
COc1cc(Cl)c(C)cc1NC(=O)c1ccccc1NC(=O)CN1CCOCC1 | -5 | x | -2 | 0 | 14 | -19
SMILES | TRAIL sens C8 | PPC-1+TRAIL kill | TROY NFkB inh | HSP90 inh | TWEAK Fn14 block | Platelet DG rel
COc1ccccc1C(CNC(=O)C(CCSC)NC(=O)c1ccccc1Cl)N1CCCC1 (stereo not given) | -12 | x | -18 | x | -15 | x
O=C(CC1SC(=O)N(Cc2cccc3ccccc23)C1=O)Nc1nccs1 (stereo not given) | 53* | -4 | 11 | 2 | -16 | -4
CC(C)(C)c1cc(C(=O)Nc2ccc(F)cc2)n(Cc2ccc(F)cc2)n1 | 4 | -16 | 63* | -6 | 18 | 1
COc1ccc2cc3c(N)nn(C(=O)C4CCC(C(C)(C)C)CC4)c3nc2c1 (stereo not given) | 20 | -9 | 55* | -5 | 90* | -7
NS(=O)(=O)c1ccc(NC(=O)c2ccc(S(=O)(=O)N3CCc4ccccc43)cc2)cc1 | -5 | 3 | 6 | -1 | 33 | 0
Cc1cc(NC(=O)CSc2cn(CCNC(=O)c3ccc(F)cc3)c3ccccc23)no1 | -4 | -15 | 6 | 13 | -11 | 3
COc1ccc(CCNC(=O)C(=O)NCC2CCCN2S(=O)(=O)c2cc(C)ccc2C)cc1 (stereo not given) | 10 | x | 27 | x | 24 | 10
CNc1ccc2ncc(-c3ccc(OC)c(OC)c3)n2n1 | -7 | x | 57* | x | 83* | x
Cc1cc(Nc2cccc([N+](=O)[O-])c2)n2c(nc3ccccc32)c1C#N | -1 | 27 | 26 | 2 | 77* | -8
COc1ccc(S(=O)(=O)N(C)C[C@@H]2OCCCC[C@@H](C)Oc3ccc(NC(=O)NC(C)C)cc3C(=O)N([C@H](C)CO)C[C@@H]2C)cc1 | -8 | x | 2 | x | -9 | x
Cc1ccc(NC(=O)c2ccc3ccccc3n2)cc1S(=O)(=O)N(C)C | 22 | 10 | -41 | -1 | 16 | -2
O=C1c2cccc(NCCCNCCO)c2C(=O)c2cccc(NCCCNCCO)c21 | 57* | x | -5 | x | -8 | x
CN(CC(O)COCc1ccccc1F)C1CCCCC1 (stereo not given) | 9 | 9 | 5 | 2 | 64* | 19
O=C(NC1CCCCC1)C(c1cccnc1)N(C(=O)CCl)c1cccc(Cl)c1 (stereo not given) | 98* | 12 | 9 | 6 | 44 | -13
COc1ccc(OC2C(=O)N(Cc3ccc4c(c3)OCO4)C2c2cccs2)cc1 (stereo not given) | 1 | 5 | 37 | 0 | 61* | -2
Cc1cccc(N(CC(=O)NCc2ccco2)C(=O)CCC(=O)Nc2nccs2)c1C | -15 | x | -45 | 3 | 1 | -1
C=CCN(CC=C)C(=S)NC(=O)/C=C/c1ccc(C)cc1 | 5 | 10 | 6 | 0 | 63* | 0
Cc1ccc(NC(=O)c2ccc3c(c2)OCCO3)nc1 | 74* | x | 29 | x | 62* | 4
COc1ccc2cc(C#N)c(SCC(=O)N3CCCC3)nc2c1 | 8 | 14 | -20 | 1 | -19 | 7
O=C1N[C@@H](Cc2c[nH]c3ccccc23)COC(=O)[C@@H](Cc2ccc(F)cc2)CC/C=C/C[C@@H]1CC(=O)N(CCO)Cc1ccccc1 | 26 | x | 30 | x | 55* | x
CCOC(=O)c1c(C)[nH]c(C(=O)OCC(=O)Nc2sccc2C(N)=O)c1C | 56* | x | 64* | x | 84* | -11
COc1ccc(C(=O)/C=C/C(=O)N(CC(=O)NC2CCCCC2)CC2CCCO2)c(O)c1 (stereo not given) | 12 | -6 | 50* | 4 | 84* | 33
O=C(Cc1coc2cc(O)ccc12)N1CCN(S(=O)(=O)c2ccc(Br)cc2)CC1 | 0 | x | 0 | x | 16 | x

Source: PubChem (several laboratories)
